Screens: PubChem BioAssay, National Center for Advancing Translational Sciences (NCATS)
FLuc inh: Firefly luciferase inhibition profiling of diverse chemical library using quantitative high-throughput screening. Potency, µM (series often up to 115 µM), usual class: inhibitors. purified P. pyralis luciferase, luminescence, biochemical. 76,000 tested, 2.5% active; further: nearly all actives have a fitted effect of over 65% in size
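Cell-free enzyme assay, 10nM P. pyralis luciferase, luciferin and ATP each at 10uM. Inhibition profiled over a 6-point titration, read as luminescence.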
HEK293 tox: Cytotoxic Profiling in HEK 293 Cell Line of Diverse Libraries Using Quantitative High-Throughput Screening; HEK 293 viability, ATP luminescence (CellTiter-Glo), 48-72 h; Potency, µM (series often up to 115 µM), for the others: top-dose activity change, negative = cytotoxicity, usual class: inhibitors; 94,000 tested, 6.6% active; further: nearly all actives have a fitted effect of over 60% in size
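Pintool-delivered compounds were incubated with HEK 293 cells (250 cells/well) at 37 degree Celsius for 48 or 72 hr. ATP-dependent luminescence (CellTiter-Glo) then reported remaining viable cells.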
hNpr1 antagonist: Natriuretic polypeptide receptor (hNpr1) antagonism - Primary qHTS; Potency, µM (series often up to 46.3 µM), inactives show at the top dose activity change, negative = inhibition, usual class: inhibitors; HEK293 hNpr1 GloSensor cGMP, ANP-stimulated luminescence; Atrial natriuretic peptide receptor 1 (Homo sapiens), P16066; 76,000 tested, 1.6% active; calls by dose curve; further: nearly all actives have a fitted effect of over 60% in size
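HEK293 cells stably expressing human Npr1 and cGMP GloSensor pGS-40F, loaded 2 h with 2% GloSensor reagent, given compound 30 min at room temperature. Luminescence read before and 20 min after 0.1 nM hNppA.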
3T3 cytotox: Cytotoxic Profiling in NIH 3T3 Cell Line of Diverse Libraries Using Quantitative High-Throughput Screening; AID 1345082, 2018; NIH 3T3 viability, CellTiter-Glo ATP luminescence, 48-72 h; Potency, µM (top dose mostly 96.7 µM), for the others: at the highest dose activity change, negative = cytotoxicity, usual class: inhibitors; 94,000 tested, 4.3% active; further: nearly all actives have a fitted effect of over 55% in size
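First NIH 3T3 cells are plated at 400 cells/well; next compound is pinned in; then plates incubate 48 or 72 hr at 37 °C; finally CellTiter-Glo is added and luminescence read after 10 min.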
* marks the source's active call; other numbers are inactive results; i = inactive; ? = inconclusive; / = not tested or not shown; [ ] = another dose, or the depositor's remark. This is a sample that favours compounds with a hit; in the whole collection about 11% have one here. Unless noted, the call rests on the fitted dose curve; in most records, active means well fitted curve in the direction sought with a large enough effect; inconclusive means small, poorly fitted or top-dose-only effect, or another doubt; inactive means no such curve, though single readings can be large; an effect the other way counts as inactive or inconclusive. On the % scale 0 is the no-effect control and ±100 the full control effect; potency means the concentration at half of the fitted maximal effect.

SMILES	FLuc inh	HEK293 tox	hNpr1 antagonist	3T3 cytotox
Cc1noc(C)c1-c1cc2c(cc(C)n2CCN(C)C)c(Nc2ccncn2)n1	i	100µM*	-20.1%[70.6 µM]	25.1µM*
O=[S+]([O-])(c1ccccc1)N1CCN(Cc2ccccc2-c2cccnc2)CC1	/	35.5µM*	/	?
C[C@@H]1CN(C(=O)c2ccc(C(F)(F)F)cc2)C[C@@]1(O)C1CC1	i	-13.2%	12.5%	-17.0%
CCOc1ccc(C2Cn3nnc(-c4nc(-c5ccccc5)no4)c3CO2)cc1 (stereo unspecified)	8.91µM*	-3.9%	-17.0%	-1.6%
CNC(=O)c1cc(-c2ccccc2F)cc2c1OCCN2Cc1cccnc1	i	89.1µM*	-28.0%[70.6 µM]	?
C#CCNC(=O)C1CCCN1c1nccc(Nc2ccccc2F)n1 (stereo unspecified)	/	-24.0%[172 µM]	/	?
COc1cccc(C(=O)NC2CCCN(Cc3cccc(-c4ccc(C)c(Cl)c4)c3)C2)c1 (stereo unspecified)	/	-31.6%	/	-26.6%
CC1(Cc2ccc3c(c2)OCO3)CCCN(C(=O)CCCn2ccnc2)C1 (stereo unspecified)	i	39.8µM*	-12.8%	?
O=C(CCC1CCCN(S(=O)(=O)c2cccc(F)c2)C1)NCC1CC1 (stereo unspecified)	i	-30.7%	-29.7%	-24.2%
Cc1ccc(NC2=N[C@H]3[C@@H](O)[C@H](O)C[C@H](C(=O)N(C)Cc4ccccc4)[C@H]3S2)cc1	31.6µM*	3.4%[172 µM]	-3.3%[70.6 µM]	-0.6%[174 µM]
Cc1ccc(C2Cn3nnc(C(=O)N4CCC(C(=O)NC(C)C)CC4)c3CO2)cc1 (stereo unspecified)	20µM*	-1.6%	-9.5%	i
COc1ccc2nc3n(c2c1)[C@@H](CNS(=O)(=O)c1ccccc1)COC3	i	?	-15.1%[70.6 µM]	?
CC(=O)N1CCN(c2ncnc3c2CN(C2CCCC2)C(=O)CN3C)CC1	/	-4.2%	/	-17.5%
Cc1ccc(NC(=O)CN2C(=O)NC3(CCCCC3)C2=O)c(C)c1	i	-4.3%	3.8%	-14.3%
COCCCNC(=O)C1(C)CN(C)Cc2ccc(NCc3ccccc3)nc21 (stereo unspecified)	i	?	-2.3%[70.6 µM]	?
O=C(Nc1ccc2c(N3CCCCC3)ncnc2c1)c1cc(F)cc(F)c1	i	-65.7%	-19.8%	?
CCOCCNC(=O)c1nc2cccnc2n(CCc2ccccc2)c1=O	/	?	/	-2.5%
Cc1ccc(-c2nc(C(=O)NCc3ccccc3F)no2)cc1	22.4µM*	-9.2%	-1.6%	-22.6%
CCN1c2cc(C(=O)Nc3cccc(C(F)(F)F)c3)ccc2C(=O)N2CCCCCC21 (stereo unspecified)	i	12.6µM*	-15.2%	?
CCOc1ccccc1-c1noc(-c2ncn3c2COC(c2ccc(OC)cc2)C3)n1 (stereo unspecified)	i	?	5.0%	?
Cc1cc(=O)n(CC(=O)Nc2ccc(Cl)cc2)c(N2CCC(C)CC2)n1	i	39.8µM*	-18.9%	?
CCN(Cc1cccnc1)C(=O)c1cc(-c2cnn(CC)c2)nc2cc(C)ccc12	?	-18.7%	-3.6%	6.31µM*
COc1ccc(N2Cc3c(ncnc3N3CCC(Cc4ccccc4)CC3)N(C)CC2=O)cc1	i	?	-5.8%	?
c1cnn(-c2ccc(-c3n[nH]c(C4CCOCC4)n3)cc2)c1	?	1.5%	11.1%	i
COCCCn1c(=O)c(C(=O)N2CCN(C(=O)c3ccc(C(F)(F)F)cc3)CC2)nc2cccnc21	/	i	/	-20.6%
CC(C)C[C@@H]1N[C@H](C(=O)N2CCCC2)Cc2cn(Cc3ccccn3)c3cccc1c23	i	112µM*	2.2%[70.6 µM]	?
O=C1NCc2ccccc2CC12CCCN2Cc1cccc(Br)c1 (stereo unspecified)	/	-7.4%	/	-6.2%
O=C(c1ccccc1F)N1CCC2(CC1)CN(Cc1ccccc1)CC2CO (stereo unspecified)	i	79.4µM*	-15.1%	?
CC1(C)C(=O)N(Cc2ccccc2)[C@H]2CN(CC3CCOCC3)C[C@H]2[S+]1(=O)[O-]	i	-1.4%[172 µM]	5.5%[70.6 µM]	?
